# Experimental data as given in PubChem BioAssay AID1698 (The Scripps Research Institute Molecular Screening Center, 2009).
# This is one part of the list. A number with no mark means an inactive call. Activity calls are given as the source filed them.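 The calls were made as follows: active = activation above the solvent-only control wells' mean plus 3 SD (cut at about 11% in these data); inactive = the rest.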
# Biological target: Neuropeptide Y receptor type 2 (Homo sapiens) (UniProt P49146)
# Experiment: NPY-Y2 direct agonists without NPY, counter-screen for NPY-Y1 potentiator project, cell-based, fluorescence (AID 1698);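 also: 0% = DMSO with isoproterenol and 100% = 40 nM NPY maximal response; agonism lowers cAMP so well fluorescence drops in active wells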
# Conditions: HEK293 Y2-CNGC, membrane potential fluorescence, agonist mode; at 3.6 µM; active compounds read high
# Chain of Neuropeptide Y receptor type 2 (Homo sapiens) (P49146 whole entry, looked up): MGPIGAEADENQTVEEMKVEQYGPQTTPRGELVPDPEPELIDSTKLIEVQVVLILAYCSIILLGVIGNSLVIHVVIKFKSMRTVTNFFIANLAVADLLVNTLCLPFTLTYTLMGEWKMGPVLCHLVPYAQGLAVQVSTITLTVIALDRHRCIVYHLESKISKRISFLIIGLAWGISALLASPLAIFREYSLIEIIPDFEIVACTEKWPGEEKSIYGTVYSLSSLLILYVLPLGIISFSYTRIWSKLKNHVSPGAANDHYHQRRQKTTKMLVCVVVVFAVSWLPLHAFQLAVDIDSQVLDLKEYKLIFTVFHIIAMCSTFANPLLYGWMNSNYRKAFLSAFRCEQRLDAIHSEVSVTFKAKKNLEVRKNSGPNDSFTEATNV
row,SMILES,activation
1,CSC1=NP(=S)(SC)N(C)c2nc3n(c21)CCC3 (configuration not stated),5.24%
2,Cc1nn(Cc2ccccc2Cl)c(Cl)c1C(=O)OC(C(=O)NC(N)=O)C(C)C (configuration not stated),31.5% (active)
